Data on 95 molecules can be found in PubChem BioAssay AID624297 (National Center for Advancing Translational Sciences (NCATS), 2012).

Molecules are shown by their SMILES. Several values for one entry are separate records, joined by “and”; a condition that tells them apart may be missing. Equal values may be shown once. Hit rate of the full screen: of about 340,000 compounds, about 6,200 (1.8%) were called active. Another 10% or so got no clear call; they are omitted. The call rests on the fitted dose curve; in most records, active means well fitted activation curve with a large enough effect; inconclusive means small, poorly fitted or top-dose-only effect; inactive means no such curve, though single readings can be large or run the other way. Shown is part of a subset that was picked to be rich in actives. Where a call stands in place of a potency, no number is given. The source holds several records for some structures; these can differ, active in one and inactive in another.
Potency means the concentration at half of the fitted maximal effect.

A short description of this assay: A quantitative high throughput screen for small molecules that induce DNA re-replication in SW480 colon adenocarcinoma cells. Further: nearly all actives have a fitted effect of over 55% in size. The settings on record: Hoechst DNA content imaging, 48 h; series mostly up to 46.1 µM. An excerpt:
H Molecular Libraries Probe Production Network [MLPCN] NIH Chemical Genomics Center [NCGC] MLPCN Grant: Fast Track K99 CA136555 Assay Provider: Melvin DePamphilis, NICHD, NIH Assay Overview Eukaryotic cells normally restrict genome duplication to once per cell division. When this process is aberrant, DNA re-replication occurs when cells reinitiate DNA replication before the first round of replication is complete. DNA re-replication induces the DNA damage response, arrests cell proliferation, and triggers apoptosis. The cell cycle components cyclin A, Cdt-1, Cdc6 and geminin are critical regulators of this process and their misregulation results in DNA re-replication in normal and cancer cells. To identify compounds that induce re-replication in normal cells, an image-based assay was used to measure DNA content of nuclei, as detected by the fluorescent DNA binding dye, Hoechst. Cell nuclei were imaged by a fluorescence scanning plate imager and compounds that induce DNA re-replication were identified by the increase of nuclei with elevated fluorescence intensity
For screening, 250 cells in 5 uL/well were dispensed into black clear 1536-well plates (Aurora) using a solenoid-based dispenser. Following transfer of 23 nL compound or DMSO vehicle by a pin tool, the plates were incubated 48 hr at 37 C and 5% CO2. After addition of 1 uL/well Hoescht stain, the plates were incubated 40 min at 37 C, 5% CO2 and total intensity of fluorescent objects (nuclei) were enumerated by an Acumen Explorer Ex3 (TTP LabTech) fluorescence scanning plate imager (405 nm excitation, 500-530 nm emission). Keywords: NIH Roadmap, MLPCN, MLI, MLSMR, qHTS, NCGC, DNA replication, cancer
As to `Oc1c(Cl)cc(Cl)c(Cl)c1Cc1c(O)c(Cl)cc(Cl)c1Cl`, the Potency entry is “inactive and 16.4 µM (active)”.
Same read-out and setting: under `CC(=O)Nc1ccc(C(=O)Nc2cc(S(=O)(=O)N3CCOCC3)ccc2N2CCOCC2)cc1` stands “inactive”; under `CC(C)(C)OC(=O)c1c(N)n(CCCN2CCCC2=O)c2nc3ccccc3nc12`, “inactive”.
On the same count and under the same terms, under `CCOc1cc(-c2cc(-c3ccc(NC(C)=O)cc3)nc(N)c2C#N)ccc1O` stands “inactive”; under `CC/C(=C(/c1ccccc1)c1ccc(OCC[N+](C)(C)C)cc1)c1ccccc1`, “inactive”; under `CCCN=C1N(C)C[C@@H]2[C@@H]3C(=O)N(Cc4ccccc4)C(=O)[C@@H]3[C@](C)(C(=O)OC)N12`, “inactive”.
On to `CCN(CC)C(=O)[C@H]1C[C@H](CC(=O)NCC23CC4CC(CC(C4)C2)C3)C(=O)N2CCc3c([nH]c4cc(CCC(=O)N(C)C)ccc34)[C@]12C`, for which the re-replication activation was 25.4% [at 9.22 µM] (inactive).
Take `O=C(NCc1ccccc1)c1cccc(NC(=O)C2CCCCC2)c1`: the re-replication activation is -9.55% [at 9.22 µM] (inactive).
For `COc1ccc(OC)c2c(N)c(C#N)c(C(F)(F)C(F)(F)F)nc12`, the Potency result is “inactive”.
On the same count and under the same terms, under `CCC(=O)Nc1sc(C(=O)N2CCCCC2)c(C)c1C#N` stands “inactive”; under `COC(=O)[C@]1(C)N[C@H](CN(C)C(=O)c2ccc(C(C)(C)C)cc2)[C@@H]2C(=O)N(C)C(=O)[C@@H]21`, “inactive”.
Regarding `CC(C(=O)N1CCc2ccccc21)N(C)CC(=O)Nc1ccc(F)cc1` (stereo not given), the Potency result is “inactive”.
Still for that read-out and setting: under `N#CC(Cc1cc2ccccc2n1S(=O)(=O)c1ccccc1)OCc1ccccc1` (stereo not given) stands “inactive”; under `CCOC(=O)[C@@H]1[C@H]2COc3ccc(Br)cc3[C@H]2N2C(=O)N(c3ccc(C)cc3)C(=O)[C@@]12C`, “inactive”; under `Cc1ccc(C2=N/C(=C\c3ccc(OS(=O)(=O)c4ccc(C)cc4)cc3)C(=O)O2)cc1`, “inactive”.
The same measure, in the same setting: with `Cn1c(N)cc(=O)n(C)c1=S` the entry was “inactive”; with `Cc1ccc(NC(=O)C2CCC(C(C)(C)C)CC2)cc1S(=O)(=O)N1CCOCC1` (stereo not given), 14.6 µM (active).
Still for that read-out and setting: under `CCc1c(Nc2ccccc2C)nc(N)[nH]c1=O` stands “inactive”; under `COc1ccc(/C=C/C(=O)OCC(=O)NC2CCCCCC2)cc1OC`, “inactive”.
Regarding `CCOc1ccc(C(=O)Nc2cc(OC)ccc2OC)cc1`, the Potency result was “inactive”.
Still for that read-out and setting: with `CCOc1ccccc1N1CCN(C(=O)c2ccc3[nH]c(C)c(C)c3c2)CC1` the figure was 18.4 µM (active); with `Cc1csc(=O)n1CC(=O)Nc1ccc(S(C)(=O)=O)cc1`, “inactive”.
Still for that read-out and setting: under `CCOC(=O)c1ccccc1OC(=O)Oc1ccccc1C(=O)OCC` stands “inactive”.
On the same count and under the same terms, under `NC(=O)c1ncn([C@@H]2O[C@H](CNCc3cnc(N4CCOCC4)s3)[C@@H](O)[C@H]2O)n1` stands “inactive”.
As for `COC(=O)CSC1=C(C#N)C(c2ccccc2OC)C(C(=O)OC)C(=O)N1` (stereo not given), the re-replication activation was 0.322% [at 9.22 µM] (inactive).
As to `COc1ccc(CC(=O)Nc2ccc(C(=O)NC(C)(C)C)cc2)cc1`, the Potency result is “inactive”.
As to `O=C(c1nnc(-c2ccc(Cl)cc2)o1)C1CCCC1`, the Potency entry was “inactive”.
Still for that read-out and setting: under `CC(C)(C)c1nnc2sc(SCC(O)=C(C#N)c3nc4ccccc4[nH]3)nn2c1=O` stands “inactive”; under `Cc1cccc(N(C)C(=O)c2cc3c(=O)[nH]c4ccc(C)cc4c3s2)c1`, 9.2 µM (active).
On the same count and under the same terms, under `CCc1ccc(NC(=O)CSc2nc3ccccc3c(=O)n2CCN2CCOCC2)cc1` stands “inactive”; under `O=C(NN=Cc1ccccc1)c1ccccc1`, “inactive”; under `Cc1cc(C2=NNC(=Nc3ccc(S(=O)(=O)N4CCOCC4)cc3)SC2)c(C)n1CC1CCCO1` (stereo not given), 3.66 µM (active).
On the same count and under the same terms, with `COc1ccccc1-n1c(CNC(=O)c2ccccc2)nnc1SCC(=O)Nc1nnc(C)s1` the entry was “inactive”; with `CC(=O)OCC(=O)C1(O)CCC2C3CC(C)C4=CC(=O)CCC4(C)C3C(O)CC21C` (stereo not given), “inactive”; with `CCCc1cc(=O)[nH]c(SCC(=O)Nc2ccc(C(=O)Nc3ccccc3OC)cc2)n1`, “inactive”.
`COc1cc(C(=O)N2CCN(S(=O)(=O)c3ccc(C(C)C)cc3)CC2)ccc1OCC(=O)N1CCOCC1`: the Potency result was “inactive”.
On the same count and under the same terms, under `O=C(COc1ccccc1F)Nc1nc(-c2ccccn2)cs1` stands “inactive”; under `Cc1ccc(CCC(=O)Nc2ncc(Cc3cc(Cl)ccc3Cl)s2)o1`, 1.64 µM (active).
Same read-out and setting: with `C=CCn1c(SCC(=O)NCCCO)nc2sc3c(c2c1=O)CCC3` the entry was “inactive”; with `COc1ccc(/C=C2\N=C3CCCN3C2=O)cc1`, “inactive”; with `CC1CCN(C2=NC(=O)/C(=C/c3ccc(O)cc3)S2)CC1`, “inactive”.
Still for that read-out and setting: with `CC[C@]12c3[nH]c4cc(CCC(=O)N(C)C)ccc4c3CCN1C(=O)[C@@H](CC(=O)NCCCn1ccnc1)C[C@@H]2C(=O)N1CCN(C(=O)C2CC2)CC1` the entry was “inactive”.
Turning to `COc1ccc(Nc2cc(=O)oc3ccccc23)cc1`, the Potency was 5.17 µM (active).
With `OC(COc1ccccc1)CN1CCN(c2cccc(Cl)c2)CC1` (stereo not given), the Potency entry was “inactive”.
Same read-out and setting: with `CN(CCc1ccccc1)C(=O)c1cccc(NC(=O)Cc2cccc(NC(=O)C3CCCN(C(=O)C4CCC4)C3)c2)c1` (stereo not given) the entry was “inactive”.
As for `CCOc1ccc(-n2c(SCC(=O)OC)nc3sc4c(c3c2=O)CCN(C)C4)cc1`, the Potency entry is “inactive”.
On to `O=C(COC(=O)CSc1ccccc1)Nc1ccc(F)cc1F`, for which the Potency result was “inactive”.
The same measure, in the same setting: under `CCCN(C(=O)CSc1nnc(N)s1)c1c(N)n(Cc2ccccc2)c(=O)[nH]c1=O` stands “inactive”; under `O=C(CSc1cccc2cccnc12)N/N=C/c1cccnc1`, 7.31 µM (active); under `COc1ccc(C(=O)N[C@H](C(=O)NCc2ccccc2)C(C)C)cc1`, “inactive”.
On the same count and under the same terms, with `O=C(OCC(=O)N1CCN(c2ccccc2)CC1)c1ccc([N+](=O)[O-])s1` the entry was “inactive”; with `Cc1cccc(CSc2nnc(NC(=O)CSc3nnc(C)s3)s2)c1`, “inactive”.
For the molecule `COc1ccc(/C=C/C(=O)Nc2ccc(C34CC5CC(CC(O)(C5)C3)C4)cc2)cc1OC`, the Potency is 18.4 µM (active).
As to `Cc1noc(C)c1S(=O)(=O)N(C)C[C@H]1Oc2c(NC(=O)Nc3ccc4c(c3)OCO4)cccc2C(=O)N([C@H](C)CO)C[C@@H]1C`, the Potency entry is “inactive”.
Still for that read-out and setting: with `Cc1c(Cl)cnc(NC(=O)COC(=O)C2CCCC2)c1Cl` the entry was “inactive”; with `COc1ccccc1NC(=O)CSc1nc2sc3c(c2c(=O)n1-c1ccccc1)CCN(C)C3`, “inactive”.
Same read-out and setting: with `O=c1nc(NO)ccn1C1CCCO1` (stereo not given) the entry was “inactive”.
On the same count and under the same terms, with `Cc1ccc(S(=O)(=O)n2oc(=O)c(C3CCCCC3)c2N)cc1` the entry was “inactive”; with `Oc1c(C(c2ccccn2)N2CCOCC2)ccc2cccnc12` (stereo not given), “inactive”.
As to `CCOC(=O)C1CCCN(C(=O)C2CCN(S(=O)(=O)c3ccc(Cl)c(C(F)(F)F)c3)CC2)C1` (stereo not given), the Potency result is “inactive”.
The same measure, in the same setting: with `COc1ccc(/C=N/NS(=O)(=O)c2ccc(NC(C)=O)cc2)cc1` the entry was “inactive”; with `CCCOc1ccccc1C1CC(=O)Nc2cc3c(cc21)OCO3` (stereo not given), 3.66 µM (active).
Still for that read-out and setting: with `COc1ccccc1NC(=O)C1CCCN1S(=O)(=O)c1ccc(Cl)cc1` (stereo not given) the entry was “inactive”; with `CCCCCOc1ccc(CSC2=NCCN2)cc1[N+](=O)[O-]`, 5.8 µM (active).
As to `CN1CN(C)c2ccc([N+](=O)[O-])c3cccc1c23`, the Potency result was “inactive”.
As for `COc1ccc(/C=N/NC(=O)C2CC2)c(OC)c1OC`, the Potency entry was “inactive”.
Still for that read-out and setting: under `COc1ccc(C(=O)c2c3ccc([N+](=O)[O-])cc3[n+]([O-])n2CCCN)cc1` stands 18.4 µM (active); under `COc1cccc(/C=N/NC(=O)CNC(=O)c2ccc(S(=O)(=O)N3CCOCC3)cc2)c1OC`, “inactive”; under `Cc1ccccc1-c1nc(C#N)c(NCc2ccco2)o1`, “inactive”.
Same read-out and setting: under `O=[N+]([O-])c1ccc(N=NNc2ccc([N+](=O)[O-])cc2)cc1` stands “inactive”; under `NC(=O)c1ccc(N2CCCC2)nc1`, “inactive”; under `CCOc1cccc(/C=N/NC(=S)NCCN2CCOCC2)c1O`, 1.46 µM (active).
Same read-out and setting: under `Cc1ccc(-c2cc(=O)c3ccc(Cl)cc3[nH]2)cc1` stands “inactive”.
As to `O=C1C[C@@H]2c3c(cccc3CN1Cc1ccccc1)C[C@@H](O)[C@H]2O`, the Potency result was “inactive”.
The same measure, in the same setting: under `COC(=O)c1c(NC(C)=O)sc(C(=O)Nc2ccccc2OC)c1C` stands “inactive”.
Still for that read-out and setting: under `CC[C@]1(c2ccccc2OC)C(=O)N(C(=O)OC)N1C(=O)OC` stands 23.1 µM (active); under `C=CCn1c(=O)n(C)c2c(=O)n(C)c(=O)n(C)c21`, “inactive”; under `Cc1ccc(C(=O)NC(=S)NCCN2CCOCC2)cc1`, “inactive”.
The same measure, in the same setting: under `COc1ccc(N2C(=O)/C(=C\c3ccco3)N=C2SCC(N)=O)cc1Cl` stands 18.4 µM (active).
Consider `COc1cc(OC)cc(-c2cc3ccc(F)cc3cn2)c1`, for which the Potency entry was “inactive”.
On the same count and under the same terms, with `COc1cc(C(=O)OCC(=O)NC23CC4CC(CC(C4)C2)C3)cc(OC)c1OC` the entry was “inactive”.
With `CCCCCCCCCCOC(=O)Cn1c(COc2ccc(C)cc2)[n+](C)c2ccccc21`, the Potency is 20.6 µM (active).
On the same count and under the same terms, under `O=C1CC(c2ccccc2)C(=O)N2C(=O)CC(c3ccccc3)C(=O)N12` (stereo not given) stands “inactive”.
For `Cc1ccn(CC(=O)N2N=C(C(F)F)CC2(O)C(F)F)n1` (stereo not given), the Potency was 0.517 µM (active).
On to `CC(=O)Nc1ccc(Nc2nc3c(S(=O)(=O)c4ccc(C)c(C)c4)nnn3c3ccccc23)cc1`, for which the Potency was 18.4 µM (active).
The same measure, in the same setting: with `Cc1c(NC(=O)c2cccnc2)c(=O)n(-c2ccccc2)n1C` the entry was “inactive”; with `Cc1ccc(C)c(N2CCN(C(=O)CCc3nc(-c4cccc(C(F)(F)F)c4)no3)CC2)c1`, “inactive”; with `O=S(=O)(NCC1CN(S(=O)(=O)c2ccc3c(c2)OCCO3)C1)c1c(F)cccc1F`, “inactive”.
Still for that read-out and setting: under `CCc1ccc(NC(=O)Cn2nnc(C(=O)NCc3ccc(OC)cc3)c2N)cc1` stands “inactive”; under `Nn1c(SCC(=O)NC2CCCc3ccccc32)nnc1C1CC1` (stereo not given), “inactive”; under `Cc1cc(Nc2cc(N3CCN(C)CC3)nc(Sc3ccc(NC(=O)C4CC4)cc3)n2)n[nH]1`, 0.259 µM (active).
The same measure, in the same setting: under `Cc1cc(-c2ccc(C)c(S(=O)(=O)NC(C)Cc3ccco3)c2)on1` (stereo not given) stands “inactive”; under `COC(=O)C1=C(C)NC(=O)CC1c1ccccc1OC` (stereo not given), “inactive”.
`O=C(C(Cl)Cl)N1CCN(c2ccccn2)CC1`: the Potency entry is “inactive”.
The same measure, in the same setting: with `COc1ccc(C(=O)N(C)Cc2ccc(OC)c(OC)c2OC)cc1S(=O)(=O)N1CCOCC1` the entry was “inactive”.
